# According to PubChem BioAssay (NCATS):
# Inconclusive results are not listed. Where a call stands in place of a potency, no number is given. Activity calls are given as the source filed them. Unless noted, calls come from the whole dose curve.
# Legend:
# [1] = target: Glucocorticoid receptor (Homo sapiens) (UniProt P04150); assay: qHTS assay for small molecule agonists of glucocorticoid receptor signaling (AID 588532; active = well fitted curve in the direction sought with a large enough effect in the signal ratio, with a control signal flat; the % refers to the signal ratio); conditions: HeLa MMTV-bla, beta-lactamase ratio, agonist, 18 h; stronger effect = higher value; percent of dexamethasone control, DMSO zero
# Procedure, shortened: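 MMTV-bla HeLa, beta-lactamase reporter; medium with 1% charcoal/dextran-stripped FBS; cpds up to 92 uM, 18 h, 37 C; CCF4 readout 460/530 nm; Hill fit → EC50, efficacy vs 0.1 uM dexamethasone = 100%.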
# [2] = target: Glucocorticoid receptor (Homo sapiens) (UniProt P04150); assay: qHTS assay for small molecule antagonists of glucocorticoid receptor signaling (AID 588533; active = well fitted inhibition curve with a large enough effect in the signal ratio, with a control signal flat, not every such curve was filed as active; the % refers to the signal ratio;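 note: cells stimulated with 2 nM dexamethasone as agonist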); conditions: HeLa MMTV-bla, GRE beta-lactamase ratio, antagonist mode, 18 h; series mostly up to 76.8 µM
# Procedure, shortened: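 Antagonist-mode qHTS: compound titrations added to GRE-bla HeLa cells, then dexamethasone 2 nM final; 18 h, 37 C. CCF4 FRET fluorescence normalized to dexamethasone and DMSO; IC50 from Hill fit.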
# [3] = qHTS assay for small molecule antagonists of peroxisome proliferator-activated receptor delta signaling (AID 588535; active = well fitted inhibition curve with a large enough effect in the signal ratio, with a control signal flat, not every such curve was filed as active; the % refers to the signal ratio; note: potency is the fitted concentration of half-maximal effect;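 for max response: cells co-treated with a PPAR-delta agonist as stimulator during compound exposure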); conditions: HEK293T PPARd-UAS-bla, beta-lactamase FRET ratio, 18 h; 460 nm channel
# Procedure, shortened: (§1)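 Compounds tested in titration on PPAR-delta-UAS-bla HEK293T cells grown in charcoal/dextran-stripped serum (2%); beta-lactamase activity read via CCF4 emission at 460 and 530 nm.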
# [4] = target: Peroxisome proliferator-activated receptor delta (Homo sapiens) (UniProt Q03181); assay: as above; conditions: HEK293T PPARd-UAS-bla, beta-lactamase FRET ratio, 18 h; series mostly up to 76.7 µM
# Procedure, shortened: as §1
# [5] = target: Peroxisome proliferator-activated receptor gamma (Homo sapiens) (UniProt P37231); assay: qHTS assay for small molecule agonists of peroxisome proliferator-activated receptor gamma signaling (AID 588536; active = well fitted curve in the direction sought with a large enough effect in the signal ratio, with a control signal flat, not every such curve was filed as active; the % refers to the signal ratio); conditions: HEK293 PPARg-UAS-bla, beta-lactamase ratio, 16 h, percent of rosiglitazone response, DMSO as zero; series mostly up to 76.7 µM
# Procedure, shortened: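 Compound treatment: 16 h, 37 C, HEK293 GeneBLAzer cells. Detection: CCF4, 2 h RT. Values: Hill-fit EC50, efficacy as % of 2 uM rosiglitazone.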
# [6] = qHTS assay for small molecule agonists of retinoid X receptor alpha signaling (AID 588544); conditions: HEK293T RXRa-UAS-bla, beta-lactamase reporter, 18 h; 530 nm emission
# [7] = target: Retinoic acid receptor RXR-alpha (Homo sapiens) (UniProt P19793); assay: as above; conditions: HEK293T RXRa-UAS-bla, beta-lactamase reporter, 18 h; series mostly up to 76.7 µM
# [8] = target: Thyroid hormone receptor beta (Homo sapiens) (UniProt P10828); assay: qHTS assay for small molecule agonists of thyroid hormone receptor beta signaling (AID 588545); conditions: TR-UAS-bla GripTite HEK 293, beta-lactamase ratio, agonist mode, 18 h, percent of T3 response, DMSO as zero; series mostly up to 76.7 µM
# Procedure, shortened: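 Agonist activity was read as beta-lactamase CCF4 fluorescence (405 ex, 460/530 em), scaled between DMSO (0%) and 10 nM T3 (100%), then Hill-fitted for EC50 and efficacy. HEK 293 TR-UAS-bla cells in 2% charcoal/dextran FBS medium were exposed 18 h at 37 C.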
# [9] = qHTS assay for small molecule antagonists of retinoid X receptor alpha signaling (AID 588546; active = well fitted inhibition curve with a large enough effect in the signal ratio, with a control signal flat, not every such curve was filed as active; the % refers to the signal ratio;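 note: cells stimulated with 9-cis-retinoic acid as agonist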); conditions: HEK293T RXRa-UAS-bla, beta-lactamase ratio, antagonist mode; measured here: W530 green channel, cytotoxicity proxy
# Procedure, shortened: (§2)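 Beta-lactamase reporter inhibition, read as CCF4 fluorescence ratio (ex 405, em 460/530 nm) after 2 h at RT. HEK293T UAS-bla cells, 2500/well, were stimulated with 9-cis-RA at 500 or 100 nM final alongside test compound for 18 h at 37 C.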
# [10] = target: Retinoic acid receptor RXR-alpha (Homo sapiens) (UniProt P19793); assay: as above; conditions: HEK293T RXRa-UAS-bla, beta-lactamase ratio, antagonist mode
# Procedure, shortened: as §2
# [11] = target: Thyroid hormone receptor beta (Homo sapiens) (UniProt P10828); assay: qHTS assay for small molecule antagonists of thyroid hormone receptor beta signaling (AID 588547; active = well fitted inhibition curve with a large enough effect in the signal ratio, with a control signal flat, not every such curve was filed as active; the % refers to the signal ratio;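 note: cells stimulated with 0.4 nM T3 agonist during compound exposure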); conditions: TR-UAS-bla HEK293, beta-lactamase ratio, antagonist mode, 18 h
# Procedure, shortened: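 TR-UAS-bla GripTite HEK293 cells in 2% charcoal/dextran FBS medium were preincubated 4 h at 37 C, given compound (0.59 nM to 92 uM) plus 0.4 nM T3 (final) for 18 h, then CCF4 for 2 h at RT; Hill fit gave IC50.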
# [12] = target: Voltage-gated inwardly rectifying potassium channel KCNH2 (Homo sapiens) (UniProt Q12809); assay: qHTS Assay for Small Molecule Inhibitors of the Human hERG Channel Activity (AID 588834; active = well fitted inhibition curve with a large enough effect;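 note: top concentration of the series differs between compounds; lower thallium flux fluorescence means stronger hERG block; nearly all actives have a fitted effect of over 50% in size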); conditions: U2OS BacMam hERG, FluxOR thallium flux fluorescence; series mostly up to 92.2 µM
# Procedure, shortened: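 Thallium serves as surrogate for K+ influx through BacMam-delivered hERG in U2OS cells. Compounds are added for about 10 minutes after dye loading; stimulation buffer then starts flux, monitored kinetically on FDSS.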
# [13] = qHTS assay for small molecule agonists of the antioxidant response element (ARE) signaling pathway (AID 651741; active = well fitted activation curve with a large enough effect in the signal ratio; the % refers to the signal ratio; note: potency is the fitted concentration of half-maximal effect); conditions: HepG2 ARE-bla reporter, beta-lactamase FRET ratio, 16 h; series mostly up to 96 µM
# Procedure, shortened: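 Beta-lactamase reporter expression driven by the antioxidant response element in HepG2 cells was detected by fluorescence with LiveBLAzer B/G FRET substrate (2 h, room temperature) following 16 h compound treatment at 37 C.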
# [14] = qHTS assay for small molecule activators of the p53 signaling pathway (AID 651743; active = well fitted activation curve with a large enough effect in the signal ratio, not every such curve was filed as active; the % refers to the signal ratio); conditions: HCT-116 p53RE-bla, beta-lactamase FRET ratio, 16 h; stronger effect = higher value
# Procedure, shortened: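 Here HCT-116 cells with an integrated p53-responsive beta-lactamase gene were incubated with compounds (16 hours, 37 C) after a 5-hour plating period; beta-lactamase activity was detected as fluorescence intensity via B/G FRET substrate.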
# [15] = qHTS assay for small molecule activators of the nuclear factor-kappa B (NF-kB) signaling pathway (AID 651749; active = well fitted activation curve with a large enough effect in the signal ratio; the % refers to the signal ratio); conditions: NF-kB-bla ME-180 cells, beta-lactamase FRET ratio, 16 h; stronger effect = higher value
# Procedure, shortened: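 Beta-lactamase reporter expression, controlled by NF-kB response elements in ME-180 cells, was quantified fluorometrically via FRET disruption; cells at 2,000/well had been incubated with 23 nL test compound for 16 hr.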
# [16] = qHTS assay for small molecule disruptors of the mitochondrial membrane potential - 1 hr assay (AID 651754); conditions: series mostly up to 92.2 µM; note: nearly all actives have a fitted effect of over 35% in size
# Procedure, shortened: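 Read-out: dye fluorescence at 490 nm ex/535 nm em (monomers) and 540 nm ex/590 nm em (aggregates) in HepG2 cells. Compound exposure 1 hr at 37C, followed by 30 min dye loading.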
# [17] = target: Vitamin D3 receptor (Homo sapiens) (UniProt P11473); assay: qHTS assay for small molecule antagonists of vitamin D receptor signaling (AID 588541); conditions: HEK293T VDR-UAS-bla, beta-lactamase ratio, antagonist mode; series mostly up to 76.7 µM;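 note: receptor activated by calcitriol during compound treatment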
# Procedure, shortened: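 VDR-UAS-bla HEK293T cells (2000/well, 2% charcoal-stripped FBS) were treated with titrated compounds plus 1-alpha,25-dihydroxyvitamin D3 (50 nM or 3 nM final) for 16 h at 37 C. CCF4 beta-lactamase fluorescence was read; Hill fits gave IC50.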
# [18] = target: Vitamin D3 receptor (Homo sapiens) (UniProt P11473); assay: qHTS assay for small molecule agonists of vitamin D receptor signaling (AID 588543); conditions: HEK293T VDR-UAS-bla, beta-lactamase ratio, 16 h; series mostly up to 76.8 µM
# Procedure, shortened: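 VDR-UAS-bla HEK293T cells, 2000/well, 2% charcoal-stripped FBS; compound titration 16 h at 37 C; CCF4 beta-lactamase ratio read. Normalized to 50 nM 1-alpha,25-dihydroxyvitamin D3 (100%) and DMSO; Hill fit gives EC50, efficacy.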
# [19] = target: Peroxisome proliferator-activated receptor gamma (Homo sapiens) (UniProt P37231); assay: qHTS assay for small molecule antagonists of peroxisome proliferator-activated receptor gamma signaling (AID 588537; active = well fitted inhibition curve with a large enough effect in the signal ratio, with a control signal flat, not every such curve was filed as active; the % refers to the signal ratio;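 note: reporter cells co-stimulated with 50 nM rosiglitazone agonist during compound treatment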); conditions: HEK293 PPARg-UAS-bla, beta-lactamase ratio, antagonist mode; series mostly up to 76.8 µM
# Procedure, shortened: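 HEK293 cells, PPAR-gamma-UAS-bla, 3000/well. Pre-incubation 6-6.5 h, 37 C. Compound titration with rosiglitazone 50 nM final, 16 h. CCF4 dye, 2 h RT, dual-emission fluorescence.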
# Chain of Retinoic acid receptor RXR-alpha (Homo sapiens) (P19793 whole entry, looked up): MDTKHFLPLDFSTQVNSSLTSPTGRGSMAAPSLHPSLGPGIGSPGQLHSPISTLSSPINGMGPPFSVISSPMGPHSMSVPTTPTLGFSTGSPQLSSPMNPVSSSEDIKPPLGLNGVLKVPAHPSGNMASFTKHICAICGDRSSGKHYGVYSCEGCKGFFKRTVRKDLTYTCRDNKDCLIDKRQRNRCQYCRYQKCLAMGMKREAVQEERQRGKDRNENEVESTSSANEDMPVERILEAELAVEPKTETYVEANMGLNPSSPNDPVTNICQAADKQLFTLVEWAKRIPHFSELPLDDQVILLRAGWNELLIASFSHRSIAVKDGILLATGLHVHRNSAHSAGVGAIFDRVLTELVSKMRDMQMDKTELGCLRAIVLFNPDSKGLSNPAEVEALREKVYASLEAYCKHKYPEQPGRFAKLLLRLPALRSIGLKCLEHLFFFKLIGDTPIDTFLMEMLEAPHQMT
# Chain of Vitamin D3 receptor (Homo sapiens) (P11473 whole entry, looked up): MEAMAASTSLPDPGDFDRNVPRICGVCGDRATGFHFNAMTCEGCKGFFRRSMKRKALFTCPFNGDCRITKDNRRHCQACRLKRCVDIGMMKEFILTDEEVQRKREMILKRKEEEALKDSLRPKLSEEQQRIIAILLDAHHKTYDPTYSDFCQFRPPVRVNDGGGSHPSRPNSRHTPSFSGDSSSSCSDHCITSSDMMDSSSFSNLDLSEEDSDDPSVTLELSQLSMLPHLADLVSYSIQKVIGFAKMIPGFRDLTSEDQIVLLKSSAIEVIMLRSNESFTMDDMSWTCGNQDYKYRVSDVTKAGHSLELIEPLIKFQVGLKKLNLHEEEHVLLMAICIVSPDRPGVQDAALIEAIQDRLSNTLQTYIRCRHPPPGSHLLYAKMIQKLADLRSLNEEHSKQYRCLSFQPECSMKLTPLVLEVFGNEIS
# Chain of Thyroid hormone receptor beta (Homo sapiens) (P10828 whole entry, looked up): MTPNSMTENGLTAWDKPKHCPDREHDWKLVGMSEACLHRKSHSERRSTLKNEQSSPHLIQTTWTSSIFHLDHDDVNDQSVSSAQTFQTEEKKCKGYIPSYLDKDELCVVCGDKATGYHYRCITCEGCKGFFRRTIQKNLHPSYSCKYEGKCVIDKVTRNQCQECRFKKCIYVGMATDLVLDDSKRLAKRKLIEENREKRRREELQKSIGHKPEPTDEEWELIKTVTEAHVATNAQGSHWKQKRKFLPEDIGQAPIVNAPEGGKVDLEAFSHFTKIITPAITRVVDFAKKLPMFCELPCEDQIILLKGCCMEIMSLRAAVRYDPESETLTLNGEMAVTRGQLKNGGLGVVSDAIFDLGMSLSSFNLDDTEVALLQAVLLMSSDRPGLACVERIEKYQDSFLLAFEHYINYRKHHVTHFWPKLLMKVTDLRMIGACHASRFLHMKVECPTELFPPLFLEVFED
# Chain of Peroxisome proliferator-activated receptor delta (Homo sapiens) (Q03181 whole entry, looked up): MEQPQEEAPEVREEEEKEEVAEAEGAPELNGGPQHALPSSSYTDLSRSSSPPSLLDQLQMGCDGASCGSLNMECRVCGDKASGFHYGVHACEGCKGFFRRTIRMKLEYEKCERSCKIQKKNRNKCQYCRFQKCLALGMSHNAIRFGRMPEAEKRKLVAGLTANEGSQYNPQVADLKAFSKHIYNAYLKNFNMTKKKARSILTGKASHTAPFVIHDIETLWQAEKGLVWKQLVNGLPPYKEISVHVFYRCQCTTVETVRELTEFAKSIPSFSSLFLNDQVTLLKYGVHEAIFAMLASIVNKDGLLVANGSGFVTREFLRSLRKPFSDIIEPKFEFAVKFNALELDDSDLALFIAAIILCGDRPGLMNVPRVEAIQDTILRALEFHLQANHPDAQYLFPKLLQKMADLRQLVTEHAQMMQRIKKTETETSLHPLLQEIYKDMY
# Chain of Voltage-gated inwardly rectifying potassium channel KCNH2 (Homo sapiens) (Q12809 whole entry, looked up): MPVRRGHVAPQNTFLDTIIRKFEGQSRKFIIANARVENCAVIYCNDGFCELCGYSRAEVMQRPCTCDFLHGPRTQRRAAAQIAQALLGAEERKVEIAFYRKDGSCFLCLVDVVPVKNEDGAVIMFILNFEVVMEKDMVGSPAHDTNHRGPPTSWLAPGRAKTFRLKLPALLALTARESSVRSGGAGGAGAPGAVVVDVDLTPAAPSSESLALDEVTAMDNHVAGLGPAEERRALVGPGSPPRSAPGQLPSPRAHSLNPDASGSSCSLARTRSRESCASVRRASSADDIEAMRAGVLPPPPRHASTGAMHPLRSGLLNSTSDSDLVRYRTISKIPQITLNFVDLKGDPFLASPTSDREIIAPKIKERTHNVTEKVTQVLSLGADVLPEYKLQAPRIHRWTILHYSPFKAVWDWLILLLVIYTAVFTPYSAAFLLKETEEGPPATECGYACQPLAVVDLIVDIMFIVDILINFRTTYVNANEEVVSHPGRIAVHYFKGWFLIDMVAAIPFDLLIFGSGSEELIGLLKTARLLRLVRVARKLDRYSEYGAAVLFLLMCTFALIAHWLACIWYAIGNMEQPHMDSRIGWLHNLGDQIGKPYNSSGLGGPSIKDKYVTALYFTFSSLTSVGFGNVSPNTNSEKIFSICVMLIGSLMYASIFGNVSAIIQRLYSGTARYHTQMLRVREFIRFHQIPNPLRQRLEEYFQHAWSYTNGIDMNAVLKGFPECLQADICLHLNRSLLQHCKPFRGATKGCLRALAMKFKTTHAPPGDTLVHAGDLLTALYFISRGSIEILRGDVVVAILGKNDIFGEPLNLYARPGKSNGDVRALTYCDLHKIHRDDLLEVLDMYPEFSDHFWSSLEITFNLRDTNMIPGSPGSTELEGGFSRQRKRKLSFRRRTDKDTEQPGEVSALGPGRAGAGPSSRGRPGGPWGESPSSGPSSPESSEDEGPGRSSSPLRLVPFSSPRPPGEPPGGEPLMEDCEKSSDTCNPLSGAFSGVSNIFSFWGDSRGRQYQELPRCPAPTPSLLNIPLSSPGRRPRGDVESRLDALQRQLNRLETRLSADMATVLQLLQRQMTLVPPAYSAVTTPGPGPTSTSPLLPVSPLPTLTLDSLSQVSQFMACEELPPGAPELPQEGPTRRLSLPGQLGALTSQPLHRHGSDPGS
# Chain of Peroxisome proliferator-activated receptor gamma (Homo sapiens) (P37231 whole entry, looked up): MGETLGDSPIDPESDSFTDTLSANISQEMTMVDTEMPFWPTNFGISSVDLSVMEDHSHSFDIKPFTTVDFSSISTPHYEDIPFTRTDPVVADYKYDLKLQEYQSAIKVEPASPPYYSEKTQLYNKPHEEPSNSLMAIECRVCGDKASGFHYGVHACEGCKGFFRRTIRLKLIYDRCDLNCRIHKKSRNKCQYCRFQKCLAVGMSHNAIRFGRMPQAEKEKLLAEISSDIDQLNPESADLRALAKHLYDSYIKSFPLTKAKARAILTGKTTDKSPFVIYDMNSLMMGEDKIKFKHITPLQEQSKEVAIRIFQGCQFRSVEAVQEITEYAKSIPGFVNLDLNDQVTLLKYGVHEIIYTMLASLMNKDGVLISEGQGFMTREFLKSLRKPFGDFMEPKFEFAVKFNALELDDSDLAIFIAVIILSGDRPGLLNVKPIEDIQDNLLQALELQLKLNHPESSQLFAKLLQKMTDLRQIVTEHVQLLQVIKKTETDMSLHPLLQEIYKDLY
# Chain of Glucocorticoid receptor (Homo sapiens) (P04150 whole entry, looked up): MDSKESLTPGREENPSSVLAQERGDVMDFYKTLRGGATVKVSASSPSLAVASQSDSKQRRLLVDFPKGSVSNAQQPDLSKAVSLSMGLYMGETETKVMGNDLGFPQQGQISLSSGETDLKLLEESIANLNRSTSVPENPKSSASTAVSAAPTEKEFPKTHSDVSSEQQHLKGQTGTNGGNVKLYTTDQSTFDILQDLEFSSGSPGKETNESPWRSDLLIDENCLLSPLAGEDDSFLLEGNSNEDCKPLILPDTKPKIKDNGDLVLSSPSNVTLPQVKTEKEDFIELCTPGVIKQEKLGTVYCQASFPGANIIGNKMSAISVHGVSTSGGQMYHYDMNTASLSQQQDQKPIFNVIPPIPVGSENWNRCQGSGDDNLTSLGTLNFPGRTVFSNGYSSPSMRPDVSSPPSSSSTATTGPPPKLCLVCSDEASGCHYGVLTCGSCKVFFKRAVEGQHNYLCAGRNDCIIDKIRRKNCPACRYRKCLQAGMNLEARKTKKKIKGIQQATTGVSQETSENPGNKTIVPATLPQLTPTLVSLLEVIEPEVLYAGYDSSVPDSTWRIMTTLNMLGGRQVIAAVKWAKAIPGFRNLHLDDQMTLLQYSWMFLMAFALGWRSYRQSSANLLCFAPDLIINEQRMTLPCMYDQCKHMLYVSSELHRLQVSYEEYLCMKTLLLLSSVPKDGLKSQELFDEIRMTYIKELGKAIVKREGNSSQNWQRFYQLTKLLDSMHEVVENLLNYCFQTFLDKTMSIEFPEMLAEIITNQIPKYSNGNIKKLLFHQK
SMILES,activation [1],outcome [2],max response [3],Potency [4],outcome [5],max response [6],outcome [7],outcome [8],max response [9],max response [10],activity change % (negative = inhibition) [11],Potency [12],Potency [13],activation [14],activation [15],Potency [16],outcome [17],outcome [18],outcome [19]
CC(CCl)OC(C)CCl (stereo not given),1.48% (inactive),inactive,6.69%,inactive,inactive,2.52%,inactive,inactive,-11.8%,19.4% (inactive),-2.31% (inactive),inactive,inactive,-3.45% (inactive),0.22% (inactive),inactive,,,
Nc1cccc(O)c1,-1.32% (inactive),inactive,11.9%,inactive,inactive,-4.39%,inactive,inactive,6.84%,1.85% (inactive),-7.53% (inactive),inactive,,,-1.16% (inactive),,inactive,inactive,
Cc1c(C(=O)O)cccc1[N+](=O)[O-],-3.11% (inactive),inactive,-26.4%,,inactive,-9.97%,inactive,inactive,-4.5%,-1.44% (inactive),12.8% (inactive),inactive,,1.1% (inactive),0.0023% (inactive),inactive,,inactive,inactive
CC/C=C1/OC(=O)c2ccccc21,-3.66% (inactive),inactive,6.22%,inactive,inactive,0.089%,inactive,inactive,-8.24%,8.95% (inactive),10.4% (inactive),inactive,inactive,-1.64% (inactive),-0.0092% (inactive),inactive,,inactive,
O=Nc1ccc(NO)cc1,5.11% (inactive),inactive,-72.9%,12.6 µM (active),inactive,,,inactive,,,-12.9% (inactive),inactive,13.3 µM (active),-5.55% (inactive),-2.26% (inactive),,inactive,inactive,
O=C1OC(=O)c2cc([N+](=O)[O-])ccc21,5.66% (inactive),inactive,9.55%,,inactive,18.2%,inactive,inactive,10.4%,1.57% (inactive),7.82% (inactive),inactive,inactive,1.53% (inactive),-0.857% (inactive),inactive,inactive,inactive,inactive
CC#N,-2.4% (inactive),inactive,21.5%,inactive,,8.5%,inactive,inactive,-2.35%,,12.3% (inactive),inactive,,-3.18% (inactive),-1.06% (inactive),inactive,,,
C=Cc1ccccn1,-3.05% (inactive),inactive,,,inactive,-16.6%,inactive,,-12.9%,-1.58% (inactive),-28.4% (inactive),inactive,,-2.17% (inactive),,inactive,inactive,inactive,inactive
O=C(Cl)c1ccccc1[N+](=O)[O-],-0.396% (inactive),inactive,,,inactive,-17.2%,inactive,,,,-10.2% (inactive),inactive,,0.51% (inactive),-0.445% (inactive),inactive,,,
OC(CCl)CCl,14.2% (inactive),inactive,,,inactive,-16.7%,inactive,inactive,-12.4%,,2.68% (inactive),inactive,inactive,-1.36% (inactive),1.2% (inactive),inactive,inactive,inactive,inactive
CC(=O)c1cccc([N+](=O)[O-])c1,1.38% (inactive),inactive,13.5%,,inactive,-6.78%,inactive,inactive,3.27%,7.36% (inactive),10.7% (inactive),inactive,inactive,-3.72% (inactive),,inactive,inactive,inactive,
O=[N+]([O-])c1cccc(C(F)(F)F)c1,-5.05% (inactive),inactive,,,inactive,-15.5%,inactive,,-3.15%,-2.39% (inactive),8.91% (inactive),inactive,,2.87% (inactive),,inactive,inactive,,inactive
Cc1cccc(Br)c1,-2.46% (inactive),inactive,,,inactive,-0.411%,inactive,inactive,-8.74%,17.3% (inactive),0.545% (inactive),inactive,inactive,-1.99% (inactive),,inactive,,,
CC/C(C)=N/O,3.82% (inactive),inactive,,,,-14.2%,inactive,inactive,,,13.4% (inactive),inactive,,-0.712% (inactive),,,inactive,inactive,
Nc1cccc(S(=O)(=O)O)c1,-6.32% (inactive),inactive,-7.97%,,inactive,8.69%,inactive,inactive,-5.6%,16.1% (inactive),-28.7% (inactive),inactive,inactive,-1.01% (inactive),-0.968% (inactive),inactive,inactive,inactive,
Cc1ccco1,-1.2% (inactive),inactive,,,inactive,-10.8%,inactive,inactive,-5.98%,,12.3% (inactive),inactive,,2.07% (inactive),-0.364% (inactive),,inactive,,inactive
